The text below walks through data of a collection of fitness landscapes (doi:10.1126/science.1257360).

The full ranking holds about 140,000 sequences; the median of “enrichment ratio after two sorts for PhoP signalling” is about 0, and the highest 2% start at about 11. The full list was thinned out, with the highest values kept by preference.

To fix the notation:
B1: PhoQ; a variant is named by its letters at X, in order, P23837 (parent)
chain: MKKLLRLFFPLSLRVRFLLATAAVVLVLSLAYGMVALIGYSVSFDKTTFRLLRGESNLFYTLAKWENNKLHVELPENIDKQSPTMTLIYDENGQLLWAQRDVPWLMKMIQPDWLKSNGFHEIEADVNDTSLLLSGDHSIQQQLQEVREDDDDAEMTHSVAVNVYPATSRMPKLTIVVVDTIPVELKSSYMVWSWFIYVLSANLLLVIPLLWVAAWWSLRPIEALAKEVRELEEHNRELLNPATTRELTSLVRNLNRLLKSERERYDKYRTTLTDLTHSLKTPLXXLQXXLRSLRSEKMSVSDAEPVMLEQISRISQQIGYYLHRASMRGGTLLSRELHPVAPLLDNLTSALNKVYQRKGVNISLDISPEISFVGEQNDFVEVMGNVLDNACKYCLEFVEISARQTDEHLYIVVEDDGPGIPLSKREVIFDRGQRVDTLRPGQGVGLAVAREITEQYEGKIVAGESMLGGARMEVIFGRQHSAPKDE

The experiment covers variants of B1. The experiment is described as follows: enrichment ratio after two sorts for PhoP signalling (ratio (wild type AVST 3.29)); higher = more functional. Conditions: with PhoP (E. coli).
As for IDWP, the enrichment ratio is at most 0.25.

As for HREC, the enrichment ratio is at most 0.25.

On to GNSH, for which the enrichment ratio was 1.23.

Take IQIR: the enrichment ratio is at most 0.25.

Consider DTPS, for which the enrichment ratio was at most 0.25.

Take GPWS: the enrichment ratio was at most 0.25.

Consider ESVV, for which the enrichment ratio was at most 0.25.

CSLT: the enrichment ratio is 11.7.

Consider CSLY, for which the enrichment ratio amounted to 0.296.

As to CSLA, the enrichment ratio was found to be 2.15.

Regarding CSLP, the enrichment ratio is at most 0.25.

Consider CSLS, for which the enrichment ratio amounted to 21.9.

CSFT: the enrichment ratio is at most 0.25.

Regarding NPIK, the enrichment ratio was at most 0.25.

Regarding DVWP, the enrichment ratio was at most 0.25.

Turning to DDAS, the enrichment ratio was at most 0.25.

Turning to MKAH, the enrichment ratio was at most 0.25.

In the case of NEAH, the enrichment ratio is at most 0.25.

Consider QEAH, for which the enrichment ratio was at most 0.25.

On to HPAH, for which the enrichment ratio was at most 0.25.

GVAH: the enrichment ratio was 0.601.

MVTH: the enrichment ratio is 2.25.

For MVAH, the enrichment ratio worked out at 12.3.

MCAH: the enrichment ratio was determined as 2.04.

Regarding MEAH, the enrichment ratio was 28.9.

In the case of TEAH, the enrichment ratio came out at 40.

As to SEAH, the enrichment ratio was 31.6.

As to SFAH, the enrichment ratio is at most 0.25.

Take YETW: the enrichment ratio is at most 0.25.

Take REHR: the enrichment ratio was at most 0.25.

Consider VKCV, for which the enrichment ratio was at most 0.25.

Consider MGTW, for which the enrichment ratio was at most 0.25.

With FNVE, the enrichment ratio is at most 0.25.

As for NWYH, the enrichment ratio is at most 0.25.

HLAW: the enrichment ratio was at most 0.25.

Take VCYP: the enrichment ratio was at most 0.25.

Turning to MRAI, the enrichment ratio was at most 0.25.

Take TEFK: the enrichment ratio was found to be 1.68.

On to HELG, for which the enrichment ratio stood at 12.3.

For the variant MFLG, the enrichment ratio came to 0.27.

HYLG: the enrichment ratio is at most 0.25.

Take HELA: the enrichment ratio was at most 0.25.

In the case of HPLG, the enrichment ratio is at most 0.25.

For the variant MELG, the enrichment ratio turned out to be 22.3.

Take TELG: the enrichment ratio came to 27.4.

As to NELG, the enrichment ratio amounted to 2.34.

Regarding MPLG, the enrichment ratio was at most 0.25.

With EFRW, the enrichment ratio was at most 0.25.

As to YYAI, the enrichment ratio is at most 0.25.

On to AISP, for which the enrichment ratio is at most 0.25.

As to SFQS, the enrichment ratio is at most 0.25.

Consider NRHR, for which the enrichment ratio is at most 0.25.

On to MSNW, for which the enrichment ratio is at most 0.25.

PCTN: the enrichment ratio was at most 0.25.

Turning to TDQW, the enrichment ratio was at most 0.25.

For the variant LVST, the enrichment ratio is at most 0.25.

For the variant RVEC, the enrichment ratio was at most 0.25.

Turning to CTTF, the enrichment ratio was at most 0.25.

CSTF: the enrichment ratio stood at 15.8.

Regarding AHTF, the enrichment ratio was at most 0.25.

Regarding ASTF, the enrichment ratio turned out to be 11.8.

With ASHF, the enrichment ratio was at most 0.25.

For LTTF, the enrichment ratio was at most 0.25.

In the case of YTTF, the enrichment ratio was at most 0.25.

Regarding ADTF, the enrichment ratio is at most 0.25.

Turning to CITF, the enrichment ratio was at most 0.25.

AVHF: the enrichment ratio is at most 0.25.

With ATTF, the enrichment ratio amounted to 18.8.

In the case of AVTF, the enrichment ratio stood at 11.4.

In the case of QRGI, the enrichment ratio is at most 0.25.

In the case of VSMY, the enrichment ratio was at most 0.25.

Regarding YGPL, the enrichment ratio is at most 0.25.

On to AGVR, for which the enrichment ratio is at most 0.25.

For the variant TLEC, the enrichment ratio was at most 0.25.

As for VESY, the enrichment ratio is at most 0.25.

Regarding YITC, the enrichment ratio was at most 0.25.

In the case of QKNA, the enrichment ratio is at most 0.25.

With AITF, the enrichment ratio is 15.

For the variant KSTF, the enrichment ratio was at most 0.25.

Consider AKTF, for which the enrichment ratio is 2.43.

As for IPNS, the enrichment ratio is at most 0.25.

With WFEY, the enrichment ratio is at most 0.25.

As for AYPG, the enrichment ratio is at most 0.25.

Regarding TDYI, the enrichment ratio is at most 0.25.

For the variant KDLN, the enrichment ratio was at most 0.25.

CDLS: the enrichment ratio was at most 0.25.

As to TDLA, the enrichment ratio was determined as 14.

As for TDLN, the enrichment ratio stood at 14.9.

On to TDTI, for which the enrichment ratio came out at 14.6.

Take LTLS: the enrichment ratio was at most 0.25.

As to TDLS, the enrichment ratio came out at 18.

In the case of LTLN, the enrichment ratio was at most 0.25.

Turning to TDTH, the enrichment ratio is 8.19.

As for TDLT, the enrichment ratio came to 7.28.

For TDTK, the enrichment ratio is at most 0.25.

For VMTR, the enrichment ratio is at most 0.25.

As to STQS, the enrichment ratio was at most 0.25.

In the case of KTAN, the enrichment ratio is at most 0.25.

For DFLN, the enrichment ratio was at most 0.25.

As for NTCK, the enrichment ratio is at most 0.25.

QLKF: the enrichment ratio is at most 0.25.

As to TGQG, the enrichment ratio was found to be 15.7.

As to KAQG, the enrichment ratio was at most 0.25.

As to PFQG, the enrichment ratio was at most 0.25.

As to PVQG, the enrichment ratio was at most 0.25.

On to TFQG, for which the enrichment ratio is 12.3.

On to NVQG, for which the enrichment ratio was at most 0.25.

As for PLQG, the enrichment ratio is at most 0.25.

As to RGQG, the enrichment ratio is at most 0.25.

On to GGQG, for which the enrichment ratio is at most 0.25.

In the case of TVQG, the enrichment ratio was 14.6.

Turning to NFQG, the enrichment ratio was at most 0.25.

With TLQG, the enrichment ratio turned out to be 11.8.

With VFKH, the enrichment ratio is at most 0.25.

On to NHHA, for which the enrichment ratio is at most 0.25.

On to ILFN, for which the enrichment ratio was at most 0.25.

Take FTCA: the enrichment ratio is at most 0.25.

With STNQ, the enrichment ratio amounted to 1.23.

On to FWKT, for which the enrichment ratio is at most 0.25.

In the case of LMTM, the enrichment ratio was at most 0.25.

Take TMQG: the enrichment ratio is 11.9.

With EMQG, the enrichment ratio is at most 0.25.

As for HAQG, the enrichment ratio was at most 0.25.

Take TITY: the enrichment ratio was at most 0.25.

On to SNWM, for which the enrichment ratio was at most 0.25.

Take TQAM: the enrichment ratio worked out at 25.5.

Take SFAT: the enrichment ratio is at most 0.25.

For TTAM, the enrichment ratio was 17.5.

GTAM: the enrichment ratio is at most 0.25.

On to SLAT, for which the enrichment ratio was at most 0.25.

Turning to SNAM, the enrichment ratio is 13.5.

Take NQAM: the enrichment ratio is at most 0.25.

Take FQAM: the enrichment ratio is at most 0.25.

Consider ITAM, for which the enrichment ratio turned out to be 0.308.

On to SQAT, for which the enrichment ratio is 12.5.

Consider SNCK, for which the enrichment ratio amounted to 0.609.

EQWF: the enrichment ratio was at most 0.25.

As to TQKS, the enrichment ratio was at most 0.25.

Regarding TDDA, the enrichment ratio was at most 0.25.

With HGKC, the enrichment ratio was at most 0.25.

As to ILFG, the enrichment ratio was at most 0.25.

As for STAM, the enrichment ratio was 12.1.

For the variant SPAM, the enrichment ratio was at most 0.25.

YTAM: the enrichment ratio is at most 0.25.

Turning to SQAM, the enrichment ratio was determined as 21.4.

Take SFAM: the enrichment ratio was at most 0.25.

As for WQAM, the enrichment ratio is at most 0.25.

As to SERM, the enrichment ratio was at most 0.25.

For SEAM, the enrichment ratio turned out to be 15.9.

Turning to RSGP, the enrichment ratio is at most 0.25.

For the variant ILCM, the enrichment ratio is at most 0.25.

For CSYF, the enrichment ratio was at most 0.25.

For the variant EGPL, the enrichment ratio is at most 0.25.

Turning to STKG, the enrichment ratio is at most 0.25.

For the variant TAEP, the enrichment ratio turned out to be 0.518.

For VSNR, the enrichment ratio was at most 0.25.

Consider GGCN, for which the enrichment ratio was 0.54.

Turning to YTLN, the enrichment ratio was 8.58.

For STLN, the enrichment ratio was 14.8.

With TTLN, the enrichment ratio came out at 23.9.

For TKLN, the enrichment ratio is 8.35.

As to AILN, the enrichment ratio is 4.12.

Consider TGCN, for which the enrichment ratio is 42.2.

For the variant RGCN, the enrichment ratio is at most 0.25.

As to ITLN, the enrichment ratio was found to be 1.49.

With SPLN, the enrichment ratio was at most 0.25.

Regarding KYLN, the enrichment ratio is at most 0.25.

AKLN: the enrichment ratio was 14.

Take AGQV: the enrichment ratio was at most 0.25.

With QSKK, the enrichment ratio is at most 0.25.

For HWTI, the enrichment ratio was at most 0.25.

With QAFH, the enrichment ratio was found to be 9.93.

As to QFDR, the enrichment ratio was at most 0.25.

On to QGQP, for which the enrichment ratio was at most 0.25.

With LKDC, the enrichment ratio was at most 0.25.

As for PWTA, the enrichment ratio was at most 0.25.

As for LSFA, the enrichment ratio was at most 0.25.

In the case of YDML, the enrichment ratio was at most 0.25.

As for ATLN, the enrichment ratio is 17.9.

Regarding ADCN, the enrichment ratio was 11.5.

For RICN, the enrichment ratio is at most 0.25.

With NVCN, the enrichment ratio is at most 0.25.

With ATQN, the enrichment ratio was at most 0.25.

With AICN, the enrichment ratio was determined as 18.7.

In the case of AHCN, the enrichment ratio was at most 0.25.

Turning to NICN, the enrichment ratio is at most 0.25.

With SPCN, the enrichment ratio is at most 0.25.

With AWCN, the enrichment ratio is at most 0.25.

Regarding ATCN, the enrichment ratio was determined as 3.42.

In the case of TVCN, the enrichment ratio was 26.1.

CTFI: the enrichment ratio was 9.39.

With DTFW, the enrichment ratio is at most 0.25.

In the case of LRFL, the enrichment ratio was at most 0.25.

Take IIPK: the enrichment ratio is at most 0.25.

Turning to EKLK, the enrichment ratio was at most 0.25.
